# Compounds with a hit are over-represented: about 5.4% of the library has one in this group of screens.
# SMARCA2 act = SMARCA2 (BRM) function activators, primary screen, cell-based, luminescence, high throughput. MG213 cells, MMTV-luciferase reporter, dexamethasone, overnight. activation, % at 9.1 µM. hit rate 1% among 370,000. AID 652017, 2013; in the data active means activation above about 7.8%;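 further: 0% = vehicle wells and 100% = reference activator wells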
# Granule exo inh = LAMP-1 surface exposure blockers, TALL-104 cells – cell-based, flow cytometry, MLPCN library, primary screen | TALL-104 LAMP-1 surface exposure; cells stimulated with thapsigargin and PMA | inhibition, % at 10 µM | hit rate 0.66% among 360,000 | AID 651702, 2012;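 active means inhibition above about 55%, limit read from the data; inconclusive means no clear call, values can overlap the other calls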
# M18AAP inhibitor = PfM18AAP inhibitors, malaria aminopeptidase, primary screen, biochemical, QFRET, recombinant enzyme. inhibition, % at 7.35 µM. H-Glu-NHMec fluorogenic cleavage. hit rate 1.2% among 290,000. M18 aspartyl aminopeptidase (Plasmodium falciparum 3D7);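 active means inhibition above the campaign mean inhibition over all tested compounds plus 3 SD, cut at about 28% in these data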;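 further: 0% = plate median of test compound wells and 100% = 2 mM ZnCl2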
# GASC-1 inh = inhibitors of GASC-1 histone demethylase, primary screen, biochemical, fluorescence, DELFIA europium; Lysine-specific demethylase 4C (Homo sapiens), Q9H3R0; GST-JMJD2C(1-420) H3K9me3 demethylation; inhibition, % at 2.35 µM; hit rate 0.069% among 330,000; AID 2099, 2009;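 active means more than half of a compound's replicate wells show inhibition beyond 50%, single wells judged on their own value; inconclusive means some, but no more than half, of replicates pass 50% inhibition; inactive means no replicate passes 50% inhibition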;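 further: signal counts dimethyl H3K9 product captured on neutravidin plate; 0% = median of DMSO wells and 100% = 0.3 times that DMSO median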
# Target sequence (Q9H3R0 1-420 limits assumed): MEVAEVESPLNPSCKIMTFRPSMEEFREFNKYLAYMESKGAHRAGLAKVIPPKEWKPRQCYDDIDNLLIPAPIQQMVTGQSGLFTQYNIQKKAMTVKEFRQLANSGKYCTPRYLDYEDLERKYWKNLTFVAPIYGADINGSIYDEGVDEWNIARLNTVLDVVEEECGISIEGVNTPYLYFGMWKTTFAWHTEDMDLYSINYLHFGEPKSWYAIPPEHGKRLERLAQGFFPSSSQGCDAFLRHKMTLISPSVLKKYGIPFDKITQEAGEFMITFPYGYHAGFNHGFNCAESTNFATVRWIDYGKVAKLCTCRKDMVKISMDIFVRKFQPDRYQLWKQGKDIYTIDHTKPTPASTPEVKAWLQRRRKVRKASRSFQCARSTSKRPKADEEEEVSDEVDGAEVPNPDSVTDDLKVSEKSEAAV
# beta cell repl = inducers of MIN6 beta-cell proliferation, primary screen, ATP luminescence, uHTS | hit rate 0.29% among 330,000 | proliferation, % at 10 µM | MIN6 cells proliferation, ATPlite luminescence, 48 h; cells starved in 0.2% serum; 100% = growth in 10% serum;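 active means compounds whose signal lies at least 3.5 SD above the mean of all wells on their plate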;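 further: 0% = DMSO-treated cells in low-serum medium and 100% = 10% serum control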
# ALR H2O2 inh = inhibitors of human ALR sulfhydryl oxidase, primary screen, biochemical, H2O2 detection, HRP-luminol luminescence, single point. purified ALR, DTT oxidation. FAD-linked sulfhydryl oxidase ALR (Homo sapiens), P55789. inhibition, % (test concentration not listed). hit rate 3.8% among 290,000;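 active means mean replicate inhibition above about 79%, with every replicate also reaching it, limit read from the data; inconclusive means only one of the two criteria met; inactive means mean below limit and not every replicate reaching it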
# Numbers without * were called inactive; ? = inconclusive; / = no result shown.
SMILES,SMARCA2 act,Granule exo inh,M18AAP inhibitor,GASC-1 inh,beta cell repl,ALR H2O2 inh
N#CCC[C@H]1CC[C@]2(CCCN(c3ccccc3)C2)O1,-3,/,/,/,/,/
COc1ccc(N2CCN(CCNC(=O)C3CC(=O)N(C4CCCC4)C3)CC2)cc1 (configuration not stated),-2,2,8,-7,-1,86*
COc1ccc(NCC(O)Cn2cnc3c2c(=O)n(C)c(=O)n3C)cc1 (configuration not stated),-1,1,6,-2,3,98*
Cc1cc(C)nc(SCC(=O)Nc2ccc(S(=O)(=O)Nc3onc(C)c3C)cc2)n1,-1,4,-1,0,-2,94*
COc1cc(/C=C/C(=O)OCC(=O)NCCC2=CCCCC2)cc(OC)c1OC,0,-5,/,7,-4,-4
Cc1cc2cc3c(cc2nc1SCC(=O)Nc1nc(C)c(C)s1)OCO3,1,5,9,6,-4,97*
CN(CCCNC(=O)C1CCC(=O)N1Cc1ccc(F)cc1)c1ccccc1 (configuration not stated),1,2,3,2,-1,99*
CCCCOC(=O)c1sc2nc(N3CCOCC3)c3c(c2c1N)CC(C)(C)OC3,-3,0,-4,10,3,2
CCN1CCCCC(NC(=O)c2ccc(F)cc2)C1=O (configuration not stated),-2,/,/,/,/,/
S=c1[nH]nc(-c2ccco2)n1C1CCCCC1,-1,-3,14,-1,-3,95*
COCCN1Cc2cccc(C(=O)N3CCN(c4ccccc4)CC3)c2C1=O,-3,1,-2,7,0,95*
O=C(O)CC/C(=C\c1ccccc1[N+](=O)[O-])c1nc2ccccc2s1,-2,0,-1,0,-2,97*
COc1ccc([N+](=O)[O-])cc1NC(=O)CSc1nncn1-c1ccccc1,-3,-1,-1,-6,3,5
CC(C)C[C@@H]1NC(=O)[C@@H]2CSCCS(=O)(=O)N2C1=O,-2,/,/,/,/,/
O=C(Nc1ccc(N2CCOCC2)c(Cl)c1)c1cccnc1Cl,1,0,1,6,-3,-3
CCOC(=O)CC(=O)CSc1nc2c(sc(=S)n2-c2ccc(OCC)cc2)c(=O)[nH]1,-8,-8,7,3,-4,96*
Clc1ccc(/C=C/c2ncc3ccccn23)cc1,3,-2,1,0,-4,99*
COC(=O)[C@]12CCCCC=C1N(CCC1=CCCCC1)C(=O)[C@H](CC(=O)N1CCC(c3ccccc3)CC1)C2,-2,5,/,/,/,/
O=C(NCCc1c[nH]c2ccccc12)OCc1cn(Cc2ccccc2F)nn1,-1,/,/,/,/,/
Cn1c(SCC2CCC2)nnc1-c1ccco1,2,/,/,/,/,/
Cc1ccc(/C=C2\SC(=S)N(CCCC(=O)Nc3ccccc3C(=O)O)C2=O)cc1,-8,3,-2,3,-7,-1
COc1cccc(NC(=O)CSc2nc(=O)n(CCN(C)C)c3c2CCCC3)c1,2,-8,/,-4,0,97*
COc1ccc(-n2c(SCC(=O)Nc3ccc4c(c3)OCO4)nc3sc4c(c3c2=O)CCCC4)cc1,-5,/,/,/,/,/
